This is part of a sample that, as a whole, favours compounds with a hit. Of some 83,000 tested, about 20% had one in any assay.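 Compound tested at a single concentration for 48 hours in 96-well plates; a percent growth value below 10 was scored as active.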 A number with no mark means an inactive call. Activity calls are given as the source filed them.

Some test systems named below: NCI-H23 lung; NCI-H226 lung; NCI-H322M lung; HOP-62 NSCLC; NCI-H460 lung; HOP-92 NSCLC; NCI-H522 lung; A549/ATCC NSCLC; 786-0 renal; COLO 205 colon.
Common to all, as to assay: NCI-60 one-dose screen, 48 h (100 = growth as untreated, 0 = no growth, -100 = all killed)
What all share (conditions): 10 µM unless noted

As for `COc1ccc(/C=C2\CCCC3=C2NC(C)=NC3c2ccc(OC)c(OC)c2)cc1OC` (stereo not given), the growth in the assay with NCI-H23 lung was 29.1%; with NCI-H226 lung, -22.4% (active); with NCI-H322M lung it was 47.4%; in the assay on HOP-62 NSCLC, 32.1%; in the assay on NCI-H460 lung, 0.649% (active); in the assay on HOP-92 NSCLC, 30.1%. The growth with NCI-H522 lung was -7.42% (active); in the assay with A549/ATCC NSCLC, 18%; in the assay on 786-0 renal, 9.19% (active); in the assay on COLO 205 colon, -29.8% (active).
With `COc1ccc(-c2nc3sccn3c2-c2ccnc(NCCCNS(=O)(=O)c3ccc4ccccc4c3)n2)cc1`, the growth in the assay on NCI-H23 lung is 64.3%; in the assay on NCI-H226 lung, 62%; in the assay with NCI-H322M lung, 93.1%; in the assay on HOP-62 NSCLC it was 134%; in the assay on NCI-H460 lung, 75.9%; in the assay with HOP-92 NSCLC, 104%. Moreover, the growth in the assay on NCI-H522 lung was 62.4%; in the assay with A549/ATCC NSCLC, 76.1%; in the assay on 786-0 renal, 67.6%; in the assay on COLO 205 colon, 57.6%.
As for `C=C1C(=O)O[C@H]2[C@H]1CC/C(Cn1cc(-c3ccc(N)cc3)nn1)=C\CC[C@@]1(C)O[C@@H]21`, the growth with NCI-H23 lung is 22.3%; with NCI-H226 lung, -14.3% (active); with NCI-H322M lung, 78.9%; in the assay on HOP-62 NSCLC, 51.4%; in the assay on NCI-H460 lung it was 74%; in the assay with HOP-92 NSCLC, -44.3% (active). The growth in the assay with NCI-H522 lung was -73.2% (active); in the assay on A549/ATCC NSCLC, 48.6%; with 786-0 renal, -61.3% (active); in the assay on COLO 205 colon, -63.5% (active).
Turning to `CCOC(=O)c1cc(/C(=N\O)c2cc(OC)c(OC)c(OC)c2)n2c(C)cccc12`, the growth in the assay with NCI-H23 lung was 59.3%; in the assay on NCI-H226 lung, 78.8%; in the assay with NCI-H322M lung it was 59.2%; in the assay on HOP-62 NSCLC it was 36.2%; with NCI-H460 lung it was 15.3%; with HOP-92 NSCLC, 54.6%. Also, the growth with NCI-H522 lung was -3.5% (active); with A549/ATCC NSCLC it was 48%; in the assay on 786-0 renal it was 26.3%; with COLO 205 colon, 21.2%.
Consider `COc1cccc(/C=C/c2c(C(=O)O)cccc2[N+](=O)[O-])c1OC`, for which the growth with NCI-H23 lung is 104%; in the assay with NCI-H226 lung, 99.5%; in the assay with NCI-H322M lung, 107%; in the assay with HOP-62 NSCLC, 95.5%; in the assay on NCI-H460 lung, 104%; in the assay with HOP-92 NSCLC, 89.1%. Also, the growth is 113% with NCI-H522 lung, 103% with A549/ATCC NSCLC, 99.1% with 786-0 renal and 100% with COLO 205 colon.
Take `Nc1nc(-c2cc3ccccc3o2)cc(=O)c(=O)[nH]1`: the growth was 105% with NCI-H23 lung; 95.7% in the assay with NCI-H226 lung; 95.4% with NCI-H322M lung; 96.6% in the assay on HOP-62 NSCLC; 98.1% in the assay on NCI-H460 lung; -2.74% (active) with HOP-92 NSCLC. In addition, the growth is 91.9% in the assay with NCI-H522 lung, 110% in the assay with A549/ATCC NSCLC, 107% with 786-0 renal and 106% in the assay with COLO 205 colon.
In the case of `O=S(=O)(NCCCNc1cc(-c2cn(-c3ccccc3)nc2-c2cccc(O)c2)ccn1)c1cccc2ccccc12`, the growth was 44.9% in the assay on NCI-H23 lung; 38.7% with NCI-H226 lung; 44.3% in the assay on NCI-H322M lung; 47.3% with HOP-62 NSCLC; 18% in the assay on NCI-H460 lung; 11.8% in the assay with HOP-92 NSCLC. Also, the growth was 44.5% in the assay on NCI-H522 lung, 35.8% in the assay with A549/ATCC NSCLC, -9.71% (active) in the assay with 786-0 renal and -65.5% (active) in the assay on COLO 205 colon.
In the case of `COc1cc(C2C=C(C)N=C3SC=C(C)N32)cc(OC)c1OC` (stereo not given), the growth in the assay with NCI-H23 lung is -27.7% (active); in the assay on NCI-H226 lung it was 2.75% (active); with NCI-H322M lung, 13.6%; in the assay on HOP-62 NSCLC it was -62.1% (active); in the assay on NCI-H460 lung it was -39% (active); with HOP-92 NSCLC, -32.4% (active). Further, the growth in the assay on NCI-H522 lung was -87.1% (active); with A549/ATCC NSCLC, -19.2% (active); in the assay with 786-0 renal it was -69% (active); in the assay on COLO 205 colon, -75.9% (active).
For `C/C(=C\c1csc(C)n1)[C@@H]1C[C@@H]2O[C@]2(C)CCC[C@H](C)[C@H](O)[C@@H](C)C(=O)C(C)(C)[C@@H](O)CC(=O)N1`, the growth with NCI-H23 lung is -70% (active); with NCI-H226 lung it was -60.3% (active); in the assay with NCI-H322M lung, -83.3% (active); with HOP-62 NSCLC it was -69.5% (active); in the assay with NCI-H460 lung, -85.5% (active); in the assay on HOP-92 NSCLC it was -47.2% (active). Further, the growth is -81.4% (active) in the assay with NCI-H522 lung, -79.8% (active) in the assay with A549/ATCC NSCLC, -22.5% (active) in the assay on 786-0 renal and -62.5% (active) with COLO 205 colon.
On to `CC(C)[C@H](CO)Nc1nc(Nc2ccc(C(=O)NCCNS(=O)(=O)c3cccc4c(N(C)C)cccc34)c(Cl)c2)c2ncn(C(C)C)c2n1`, for which the growth is 25.3% in the assay on NCI-H23 lung; 22% in the assay with NCI-H226 lung; 15.4% with NCI-H322M lung; 1.86% (active) with HOP-62 NSCLC; 16.2% in the assay with NCI-H460 lung; -9.2% (active) with HOP-92 NSCLC. In addition, the growth is -31.5% (active) with NCI-H522 lung, 0.602% (active) in the assay with A549/ATCC NSCLC, -1.14% (active) in the assay on 786-0 renal and -69.3% (active) with COLO 205 colon.
Take `CCCn1c(=S)sc2c(Cl)nc(C)nc21`: the growth with NCI-H23 lung is 110%; in the assay on NCI-H226 lung, 91.6%; in the assay on NCI-H322M lung, 93.6%; with HOP-62 NSCLC, 104%; in the assay with NCI-H460 lung, 88.5%; with HOP-92 NSCLC, 99.3%. For the same compound, the growth in the assay on NCI-H522 lung was 33%; in the assay with A549/ATCC NSCLC, 117%; in the assay with 786-0 renal it was 106%; with COLO 205 colon, 43.5%.
Regarding `NC(=O)NC(=O)/C=C/C(=O)OCCCl`, the growth was 111% in the assay with NCI-H23 lung; 98.2% in the assay on NCI-H226 lung; 105% in the assay with NCI-H322M lung; 114% in the assay with HOP-62 NSCLC; 104% in the assay with NCI-H460 lung; 71.6% in the assay on HOP-92 NSCLC. Further, the growth with NCI-H522 lung is -42.5% (active); in the assay on A549/ATCC NSCLC, 105%; with 786-0 renal, 125%; with COLO 205 colon it was 97.7%.
For the compound `CN1C(=O)[C@H]2c3c1cccc3[C@@]13NC(=O)O[C@H]1[C@H](CCC3(C)C)C2(C)C`, the growth with NCI-H23 lung was 103%; in the assay with NCI-H226 lung it was 95.2%; in the assay on NCI-H322M lung, 108%; with HOP-62 NSCLC, 96%; with NCI-H460 lung, 105%; in the assay with HOP-92 NSCLC, 81.9%. Besides, the growth in the assay with NCI-H522 lung was 92.6%; with A549/ATCC NSCLC, 93.7%; in the assay with 786-0 renal, 96.6%; with COLO 205 colon, 107%.

For the origin of these results see PubChem BioAssay (NCI).
